Consider 46 compounds from PMC4336329 (PLoS ONE, 2015).

Among all 310,000 compounds or so, about 2,200 (0.71%) showed an effect of 50% or more. The effect is printed as a negative number. The sample holds strong results, similar compounds and a random draw of the others, so the mix is not that of the screen.

In this test the target is human ether-à-go-go-related gene (hERG) potassium channel (human, UniProt Q12809). Put plainly: primary screen, population patch clamp on CHO cells stably expressing hERG; higher = less effect of the substance.
human ether-à-go-go-related gene (hERG) potassium channel, sequence (Q12809 whole entry, looked up): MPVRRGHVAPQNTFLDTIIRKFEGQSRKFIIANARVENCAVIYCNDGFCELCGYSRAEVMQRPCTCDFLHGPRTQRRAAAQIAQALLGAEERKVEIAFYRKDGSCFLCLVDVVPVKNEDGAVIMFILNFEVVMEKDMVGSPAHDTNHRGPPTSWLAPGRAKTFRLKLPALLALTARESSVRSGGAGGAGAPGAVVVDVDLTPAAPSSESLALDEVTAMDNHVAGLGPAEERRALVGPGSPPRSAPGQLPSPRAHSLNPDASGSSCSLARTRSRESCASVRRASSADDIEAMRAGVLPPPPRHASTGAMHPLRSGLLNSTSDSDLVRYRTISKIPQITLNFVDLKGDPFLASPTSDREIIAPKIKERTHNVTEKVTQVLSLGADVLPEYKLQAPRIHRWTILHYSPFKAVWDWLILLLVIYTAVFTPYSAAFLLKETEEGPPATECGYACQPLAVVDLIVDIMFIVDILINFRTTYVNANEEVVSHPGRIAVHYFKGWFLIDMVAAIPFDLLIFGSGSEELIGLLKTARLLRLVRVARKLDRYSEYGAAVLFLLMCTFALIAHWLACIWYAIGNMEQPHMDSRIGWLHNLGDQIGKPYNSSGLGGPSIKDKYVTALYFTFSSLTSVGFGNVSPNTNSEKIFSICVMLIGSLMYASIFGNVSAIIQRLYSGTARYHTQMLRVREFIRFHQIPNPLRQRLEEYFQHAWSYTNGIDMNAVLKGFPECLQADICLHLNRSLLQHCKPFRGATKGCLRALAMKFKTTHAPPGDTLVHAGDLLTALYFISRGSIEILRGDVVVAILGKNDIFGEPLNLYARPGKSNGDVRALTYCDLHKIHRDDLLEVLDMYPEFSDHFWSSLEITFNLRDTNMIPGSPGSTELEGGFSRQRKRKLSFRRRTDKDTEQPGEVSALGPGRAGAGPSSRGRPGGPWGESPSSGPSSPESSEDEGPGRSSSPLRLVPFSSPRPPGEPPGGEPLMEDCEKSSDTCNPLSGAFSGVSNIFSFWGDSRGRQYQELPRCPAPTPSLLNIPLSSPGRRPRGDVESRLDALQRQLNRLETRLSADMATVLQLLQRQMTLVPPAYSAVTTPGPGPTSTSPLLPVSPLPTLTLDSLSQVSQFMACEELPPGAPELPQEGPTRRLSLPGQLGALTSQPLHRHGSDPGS
In the case of `Cc1ccc(-n2cc(CN3CCC(CO)(Cc4cccc(C(F)(F)F)c4)CC3)cn2)cc1`, the “hERG current change (%, negative = inhibition) at 1uM” value is on record as -64.3%.
As for `COc1ccc(OC)c(NC(=O)CN2CCC(NC(=O)c3ccccc3C)CC2)c1`, the figure is -4.31%; as for `Cc1ccc(Cl)cc1NC(=O)N[C@@H](C)C(=O)O`, 9.9%.
As for `COc1cc(OC)cc(C(=O)Nc2cccc3cccnc23)c1`, the figure is 19.3%.
As for `COc1ccc(NC(=O)CN2CCN(CC#N)CC2)cc1`, the figure is -44.9%; as for `CCOC(=O)C1(CCOc2ccccc2)CCN(C(=O)c2ccc(-n3cccn3)cc2)CC1`, -85.6%; as for `CC1(C)CC(=O)c2cc(OCC(=O)NCCCN3CCN(c4ccccc4F)CC3)ccc2O1`, -26%.
For `O=C(NCCc1cccc(Cl)c1)c1cc2ccccc2oc1=O`, the “hERG current change (%, negative = inhibition) at 1uM” value is given as 12.5%.
As for `Cc1c(O[C@@H]2O[C@H](CO)[C@@H](O)[C@H](O)[C@H]2O)ccc2c1oc(=O)c1ccccc12`, the figure is 16.9%; as for `Cc1cc(C(=O)N(C)CC2CCCN(CCc3ccc(F)cc3)C2)c(C)o1` (stereo not shown), -71.6%; as for `Cc1cc(NC(=O)Cc2ccccc2C)no1`, 10.2%.
As to `Cc1ccc(CN2CCN(Cc3ccc(-n4cccn4)cc3)CC2CCO)cc1` (stereo not shown), the “hERG current change (%, negative = inhibition) at 1uM” value is on record as -65.5%.
As for `Cc1cc(N2CCN(S(=O)(=O)c3ccccc3)CC2)c2ccccc2n1`, the figure is -78.6%; as for `O=C(c1ccc2nsnc2c1)N1CCN(c2ccc([N+](=O)[O-])cc2)CC1`, -57.4%.
As for `COCCNC(=S)N(Cc1cccs1)Cc1cc2cccc(C)c2[nH]c1=O`, the figure is 15.9%; as for `O=C(Nc1ccnn1C1CCN(C2CCOCC2)CC1)c1cccc(F)c1`, 1.92%.
As for `O=C(O)COCC(=O)N1CCN(C2c3ccccc3-c3ccccc32)CC1`, the figure is 12.4%; as for `O=C(COc1ccc2ccc(=O)oc2c1)Nc1nccs1`, 2.46%; as for `c1ccc(-c2oc3ncnc(NCCCN4CCOCC4)c3c2-c2ccccc2)cc1`, 0.244%.
For the compound `Cc1ccc(C)c(NC(=S)N2CCN(CCO)CC2)c1`, the “hERG current change (%, negative = inhibition) at 1uM” value came out at 5.15%.
As for `Cc1ccc(C(=O)Nc2cccc(C(F)(F)F)c2)cc1NC(=O)c1csc(-c2ccncc2)n1`, the figure is -17.1%; as for `CC(=O)Nc1ccc(OC(=O)c2cc3cc(Br)cc(Br)c3oc2=O)cc1`, 5.16%.
As to `CCCCC(c1nnnn1C1CCCC1)N1CCN(C2CCCCC2)CC1` (stereo not shown), the “hERG current change (%, negative = inhibition) at 1uM” value was -63.1%.
As for `COc1ccc(OCc2nnc(SCc3ccc(C(=O)O)cc3)o2)cc1`, the figure is 16.6%; as for `Cn1cc(CN2CCc3c([nH]c4ccccc34)C2C(C)(C)C)cn1` (stereo not shown), -3.25%.
As for `COc1ccc(CNC(=O)C2(CC3CC(c4ccccc4)=NO3)CCN(C(=O)Cc3ccc(F)cc3)CC2)cc1` (stereo not shown), the figure is 12.8%; as for `c1cnc2ccc(C(c3nnnn3C3CCCCC3)N3CCCCC3)cc2c1` (stereo not shown), 1.89%; as for `Clc1ccccc1Cc1noc(CN2CCCCC2CCc2ccccn2)n1` (stereo not shown), -3.35%.
As for `CCOc1ccccc1CN1CCC(n2nccc2NC(=O)CCCc2ccccc2)CC1`, the figure is -29.2%.
Turning to `COCCSc1nnc(NC(=O)C2CC(=O)N(C3CCCC3)C2)s1` (stereo not shown), the “hERG current change (%, negative = inhibition) at 1uM” value is given as 16%.
As for `CCCNS(=O)(=O)c1cc(Br)cc2c1N(C(=O)CC)CC2`, the figure is 4.42%; as for `Cc1c(C2N3CC4(C)CN2CC(C)(C3)C4=O)c2ccccc2n1C` (stereo not shown), -15.5%; as for `Cc1ccc(-c2nc(Nc3cccc(C)c3)sc2CC(=O)O)cc1`, 9.35%.
As for `C#CCn1c(=NC(=O)c2ccc(Cl)s2)sc2cccc(OC)c21`, the figure is 14.9%.
For the compound `Cc1onc(-c2ccccc2)c1C(=O)OCc1nnc(-c2ccc([N+](=O)[O-])cc2)o1`, the “hERG current change (%, negative = inhibition) at 1uM” value was -51.2%.
Turning to `CCCC(=O)Nc1ccc2c(c1)nc(CCN1CCN(c3ccccn3)CC1)n2C`, the “hERG current change (%, negative = inhibition) at 1uM” value came to 1.68%.
With `O=C(c1cc(F)c(F)cc1Cl)N1CCN(c2ccc([N+](=O)[O-])c3ncccc23)CC1`, the “hERG current change (%, negative = inhibition) at 1uM” value is -53.6%.
On to `COc1ccc(/C=C/C(=O)NC2CCN(Cc3ccccc3)CC2)cc1OC`, for which the “hERG current change (%, negative = inhibition) at 1uM” value is recorded as 12%.
As for `COc1cccc(-c2c(-c3cc(OC)cc(OC)c3)n(C)c3ccc(-c4ccc5[nH]ccc5c4)cc23)c1`, the figure is 11.8%.
Take `O=C(c1ccc(C(F)(F)F)cc1)N1CCCCC1`: the “hERG current change (%, negative = inhibition) at 1uM” value was -4.21%.
As for `Cc1ccc(-n2ccnc(SCC(=O)NC3CCCCC3)c2=O)cc1F`, the figure is 14.5%.
As for `CCOC(=O)C1(CC2CC2)CCN(Cc2cn[nH]c2-c2ccccc2)CC1`, the figure is -65.5%; as for `CC(NS(=O)(=O)/C=C/c1ccccc1)C(=O)O` (stereo not shown), 12.5%.
As for `Cc1csc(NC(=O)CSc2nncs2)n1`, the figure is 8.29%; as for `O=C1N(Cc2cccc(Cl)c2)C[C@@H]2C[C@@H](c3cccc4cccnc34)N3CCC[C@@]123`, -63.8%.
Take `Cc1ccc(-n2c(O)c(C=Nc3ccc(S(=O)(=O)Nc4ncccn4)cc3)c3ccccc3c2=O)cc1C`: the “hERG current change (%, negative = inhibition) at 1uM” value is given as -2.78%.
